Source: PubChem BioAssay (NCI)
The panel holds about 79,000 compounds, 15% with a hit somewhere; the sample as a whole holds those more often. Calls of active or inactive are those of the source. No stated cut-off is given here; in the data, active means growth inhibition above about 70%; inactive means the rest.

What was measured:
[1] = NCI Yeast Anticancer Drug Screen. Data for the rad52 strain (AID 147);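 further: 0% = growth of vehicle-treated control cultures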; conditions: S. cerevisiae rad52 mutant growth inhibition, active compounds read high
Procedure, shortened: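 Genetically altered yeast (DNA damage repair defect) treated with compound; inhibition calculated relative to vehicle.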

[2] = NCI Yeast Anticancer Drug Screen. Data for the wt1 strain (AID 149);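 further: 0% = growth of vehicle-treated wt1 cultures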; conditions: S. cerevisiae wt1 strain (SPY 50644) growth inhibition, active compounds read high
Procedure, shortened: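 Yeast wt1 strain exposed to compounds; growth inhibition measured relative to vehicle-treated controls.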

[3] = NCI Yeast Anticancer Drug Screen. Data for the rad50EPP+ strain (AID 151);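 further: 0% = growth of vehicle-treated control cultures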; conditions: S. cerevisiae rad50 mutant strain, active compounds read high
Procedure, shortened: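 Strain rad50EPP+; compound exposure; % growth inhibition vs vehicle.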

[4] = NCI Yeast Anticancer Drug Screen. Data for the rad50 strain (AID 155);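 further: 0% = growth of vehicle-only cultures of the same strain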; conditions: S. cerevisiae rad50 strain growth inhibition, active compounds read high
Procedure, shortened: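 Yeast carrying a defined DNA repair defect were exposed to test compounds, and growth was compared with vehicle-treated controls to give percent inhibition.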

[5] = NCI Yeast Anticancer Drug Screen. Data for the mec2-1 strain (AID 157); conditions: S. cerevisiae mec2-1 strain, active compounds read high
Procedure, shortened: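 Cells of the genetically defined mec2-1 yeast strain are incubated with test compound. Inhibition of growth is calculated against vehicle-treated controls.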

[6] = NCI Yeast Anticancer Drug Screen. Data for the rad14 strain (AID 159);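 further: 0% = growth of vehicle-treated control cultures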; conditions: S. cerevisiae rad14 strain growth inhibition, active compounds read high
Procedure, shortened: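 Yeast cells carrying a defined DNA-repair defect were exposed to compounds, and growth inhibition was calculated relative to vehicle-treated control cultures.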

[7] = NCI Yeast Anticancer Drug Screen. Data for the sgs1 mgt1 strain (AID 161);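 further: 0% = growth of cultures given vehicle only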; conditions: S. cerevisiae sgs1 mgt1 strain, active compounds read high
Procedure, shortened: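 Test agents were incubated with a DNA-repair-mutant yeast strain. Growth was then read and compared against vehicle-treated controls.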

[8] = NCI Yeast Anticancer Drug Screen. Data for the CLN2oe strain (AID 163);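 further: 0% = growth of vehicle-only control cultures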; conditions: S. cerevisiae CLN2oe strain, active compounds read high
Procedure, shortened: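 Strain altered in cell-cycle control, incubated with compound; growth compared to solvent-treated controls.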

[9] = NCI Yeast Anticancer Drug Screen. Data for the cln2 rad14 strain (AID 165);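 further: 0% = growth equal to vehicle treated cultures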; conditions: S. cerevisiae cln2 rad14 strain, active compounds read high
Procedure, shortened: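 The screen exposed genetically defined yeast (cln2 rad14) to test compounds and scored growth inhibition relative to vehicle-treated controls.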

[10] = NCI Yeast Anticancer Drug Screen. Data for the bub3 strain (AID 167); conditions: S. cerevisiae bub3 mutant strain, active compounds read high
Procedure, shortened: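 Compounds were applied to a genetically altered yeast strain carrying a cell-cycle control defect. Growth inhibition was scored against vehicle-treated controls.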

[11] = NCI Yeast Anticancer Drug Screen. Data for the wt2 strain (AID 169);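 further: 0% = growth of vehicle-treated yeast cultures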; conditions: S. cerevisiae wt2 strain growth inhibition, active compounds read high
Procedure, shortened: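 Steps: yeast strain treated with compound; growth recorded; inhibition calculated relative to cultures given vehicle alone.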

[12] = NCI Yeast Anticancer Drug Screen. Data for the mlh1 strain (AID 171);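 further: 0% = growth of vehicle-treated control cultures of the same strain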; conditions: S. cerevisiae mlh1 strain growth inhibition, active compounds read high
Procedure, shortened: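 Yeast screen: mutant strain plus compound, growth scored against vehicle control wells.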

[13] = NCI Yeast Anticancer Drug Screen. Data for the sgs1 strain (AID 173);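 further: 0% = growth of vehicle-only control cultures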; conditions: S. cerevisiae sgs1 mutant, active compounds read high
Procedure, shortened: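 Inhibition of yeast growth served as the measure. The mutant strain was treated with each compound, and growth was normalised to cultures receiving vehicle alone.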

[14] = NCI Yeast Anticancer Drug Screen. Data for the mlh1 rad18 strain (AID 175); conditions: S. cerevisiae mlh1 rad18 strain growth inhibition, active compounds read high
Procedure, shortened: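 Compound-treated yeast growth, normalised to vehicle controls. Strain bears defined DNA repair mutations.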

[15] = NCI Yeast Anticancer Drug Screen. Data for the mgt1 strain (AID 153); conditions: S. cerevisiae mgt1 mutant growth inhibition, active compounds read high
Procedure, shortened: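 Read-out: yeast growth inhibition vs vehicle control. Strain mgt1, drawn from a panel altered in DNA damage repair or cell cycle control.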

[16] = NCI Yeast Anticancer Drug Screen. Data for the rad18 strain (AID 177); conditions: S. cerevisiae rad18 mutant growth inhibition, active compounds read high
Procedure, shortened: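 Inhibition values reflect reduced yeast growth compared with vehicle-treated controls, using a strain engineered with a DNA damage repair defect.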

[17] = at 5.0 µM (retest, dose inferred, filed as 0.5)
[18] = at 50.0 µM (retest, dose inferred, filed as 5.0)

Measured: growth inhibition

O=C(NCCCNCCCNC(=O)c1cc(-c2ccccc2)nc2ccccc12)c1cc(-c2ccccc2)nc2ccccc12
active: [6]; at 100.0 µM 82% | [14]; [18] 78% | [14]; at 50.0 µM 89.4%
inactive: [1]; at 1.2 µM -4% | [1]; at 3.7 µM -2% | [1]; at 11.0 µM -4% | [1]; at 33.0 µM 6% | [1]; at 100.0 µM 11% | [2]; at 1.2 µM -1% | [2]; at 3.7 µM -1% | [2]; at 11.0 µM -3% | [2]; at 33.0 µM -2% | [2]; at 100.0 µM -5% | [3]; at 1.2 µM -1% | [3]; at 3.7 µM 5% | [3]; at 11.0 µM 14% | [3]; at 33.0 µM 24% | [3]; at 100.0 µM 19% | [4]; at 1.2 µM -3% | [4]; at 3.7 µM -2% | [4]; [17] -13% | [4]; at 11.0 µM -4% | [4]; at 33.0 µM 27% | [4]; [18] 54% | [4]; at 50.0 µM 37.3% | [4]; at 100.0 µM 51% | [5]; at 1.2 µM -2% | [5]; at 3.7 µM -4% | [5]; [17] -11% | [5]; at 11.0 µM -5% | [5]; at 33.0 µM 10% | [5]; [18] 19% | [5]; at 50.0 µM 37.7% | [5]; at 100.0 µM 47% | [6]; at 1.2 µM -1% | [6]; at 3.7 µM -1% | [6]; at 11.0 µM 4% | [6]; at 33.0 µM 58% | [7]; [17] 0% | [7]; [18] -8% | [7]; at 50.0 µM 56.2% | [8]; at 1.2 µM -3% | [8]; at 3.7 µM -1% | [8]; at 11.0 µM -4% | [8]; at 33.0 µM 14% | [8]; at 100.0 µM 24% | [9]; [17] 40% | [9]; [18] 42% | [9]; at 50.0 µM 37.8% | [10]; at 1.2 µM -3% | [10]; at 3.7 µM -1% | [10]; [17] 3% | [10]; at 11.0 µM -1% | [10]; at 33.0 µM 11% | [10]; [18] 58% | [10]; at 50.0 µM 64.1% | [10]; at 100.0 µM 44% | [11]; at 1.2 µM -3% | [11]; at 3.7 µM -4% | [11]; at 11.0 µM -4% | [11]; at 33.0 µM 1% | [11]; at 100.0 µM 11% | [12]; at 1.2 µM -4% | [12]; at 3.7 µM -1% | [12]; at 11.0 µM -1% | [12]; at 33.0 µM 16% | [12]; at 100.0 µM 46% | [13]; at 1.2 µM -3% | [13]; at 3.7 µM -2% | [13]; at 11.0 µM -1% | [13]; at 33.0 µM 7% | [13]; at 100.0 µM 11% | [14]; [17] 17%

O=C1CSc2cc([N+](=O)[O-])ccc2N1
inactive: [1]; at 1.2 µM 10% | [1]; at 3.7 µM 6% | [1]; at 11.0 µM 9% | [1]; at 33.0 µM 16% | [1]; at 100.0 µM 15% | [2]; at 1.2 µM 4% | [2]; at 3.7 µM 12% | [2]; at 11.0 µM 5% | [2]; at 33.0 µM 18% | [2]; at 100.0 µM -20% | [3]; at 1.2 µM -9% | [3]; at 3.7 µM 3% | [3]; at 11.0 µM -4% | [3]; at 33.0 µM 3% | [3]; at 100.0 µM -6% | [15]; at 1.2 µM 0% | [15]; at 3.7 µM 3% | [15]; at 11.0 µM -3% | [15]; at 33.0 µM -8% | [15]; at 100.0 µM 3% | [4]; at 1.2 µM -20% | [4]; at 3.7 µM -6% | [4]; [17] -1% | [4]; at 11.0 µM -22% | [4]; at 33.0 µM -18% | [4]; [18] -14% | [4]; at 50.0 µM 21.1% | [4]; at 100.0 µM -17% | [5]; at 1.2 µM -4% | [5]; at 3.7 µM -5% | [5]; [17] -31% | [5]; at 11.0 µM -10% | [5]; at 33.0 µM -21% | [5]; [18] -12% | [5]; at 50.0 µM -18.1% | [5]; at 100.0 µM -22% | [7]; [17] -14% | [7]; [18] -14% | [7]; at 50.0 µM -11% | [8]; at 1.2 µM -3% | [8]; at 3.7 µM -14% | [8]; at 11.0 µM -8% | [8]; at 33.0 µM -19% | [8]; at 100.0 µM -13% | [9]; [17] 23% | [9]; [18] 27% | [9]; at 50.0 µM 22.4% | [10]; at 1.2 µM 8% | [10]; at 3.7 µM 9% | [10]; [17] 0% | [10]; at 11.0 µM 23% | [12]; at 1.2 µM 18% | [12]; at 3.7 µM 5% | [12]; at 11.0 µM 6% | [12]; at 33.0 µM 0% | [12]; at 100.0 µM -22% | [13]; at 1.2 µM 19% | [13]; at 3.7 µM 19% | [13]; at 11.0 µM 17% | [13]; at 33.0 µM 36% | [13]; at 100.0 µM 11% | [14]; [17] -15% | [14]; [18] -2% | [14]; at 50.0 µM -5.25% | [16]; at 1.2 µM 0% | [16]; at 3.7 µM -18% | [16]; at 11.0 µM -3% | [16]; at 33.0 µM -2% | [16]; at 100.0 µM -13%
active: [10]; at 33.0 µM 74% | [10]; [18] 79% | [10]; at 50.0 µM 70.2% | [10]; at 100.0 µM 91%

NCCNc1ccc(NCCN)c2c1C(=O)c1c(O)ccc(O)c1C2=O
inactive: [1]; at 1.2 µM 24% | [1]; at 100.0 µM 63% | [2]; at 1.2 µM 0% | [2]; at 3.7 µM 9% | [2]; at 11.0 µM 7% | [15]; at 1.2 µM -30% | [15]; at 3.7 µM -21% | [15]; at 11.0 µM -9% | [15]; at 100.0 µM 66% | [4]; at 1.2 µM 20% | [4]; at 50.0 µM 29.6% | [4]; at 100.0 µM 65% | [5]; at 1.2 µM -10% | [5]; at 3.7 µM 18% | [5]; [17] 14% | [5]; at 11.0 µM 13% | [5]; at 50.0 µM 67.5% | [5]; at 100.0 µM 68% | [6]; at 1.2 µM -4% | [6]; at 3.7 µM 5% | [6]; at 11.0 µM 18% | [6]; at 100.0 µM 68% | [7]; [17] 17% | [7]; at 50.0 µM 65% | [8]; at 1.2 µM 28% | [8]; at 3.7 µM 20% | [8]; at 11.0 µM 32% | [8]; at 100.0 µM 52% | [9]; [17] 21% | [9]; at 50.0 µM 64.5% | [10]; at 1.2 µM 0% | [10]; at 3.7 µM 23% | [10]; [17] 11% | [10]; at 11.0 µM 5% | [10]; at 50.0 µM 60% | [10]; at 100.0 µM 62% | [11]; at 1.2 µM -15% | [11]; at 3.7 µM 2% | [11]; at 11.0 µM 44% | [11]; at 100.0 µM 52% | [12]; at 1.2 µM 2% | [12]; at 3.7 µM 20% | [12]; at 11.0 µM 20% | [12]; at 100.0 µM 66% | [13]; at 1.2 µM 11% | [13]; at 3.7 µM 42% | [13]; at 11.0 µM 40% | [13]; at 100.0 µM 63% | [14]; [17] 14% | [14]; at 50.0 µM 46% | [16]; at 1.2 µM 4% | [16]; at 3.7 µM 18% | [16]; at 11.0 µM 8% | [16]; at 100.0 µM 61%
active: [1]; at 3.7 µM 83% | [1]; at 11.0 µM 88% | [1]; at 33.0 µM 85% | [2]; at 33.0 µM 82% | [2]; at 100.0 µM 76% | [15]; at 33.0 µM 86% | [4]; at 3.7 µM 78% | [4]; [17] 73% | [4]; at 11.0 µM 87% | [4]; at 33.0 µM 85% | [4]; [18] 84% | [5]; at 33.0 µM 87% | [5]; [18] 84% | [6]; at 33.0 µM 88% | [7]; [18] 77% | [8]; at 33.0 µM 82% | [9]; [18] 77% | [10]; at 33.0 µM 85% | [10]; [18] 70% | [11]; at 33.0 µM 80% | [12]; at 33.0 µM 86% | [13]; at 33.0 µM 86% | [14]; [18] 82% | [16]; at 33.0 µM 85%
